Screens from PubChem BioAssay.
PfHsp90 set2: growth inhibition of PfHsp90-expressing yeast, primary screen, antimalarial PfHsp90 inhibitor project, S. cerevisiae, BacTiter-Glo luminescence, single point, set 2. AID 504621, 2011. BacTiter-Glo ATP, 48 h; yeast lacking PDR1 and PDR3 efflux regulators. 310,000 compounds, 0.32% hits. inhibition, % at 9.4 µM;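 active means every replicate shows inhibition above about 80%, whatever the replicate mean, limit read from the data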;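 further: 0% = DMSO neutral controls and 100% = 20 µM radicicol positive controls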
TIM10 inh: growth inhibitors of isogenic TIM10 control yeast, primary screen, counter-screen for tim10-1 yeast inhibitor project, luminescence, uHTS; S. cerevisiae TIM10 strain growth, BacTiter-Glo luminescence, 24 h; inhibition, % at 10 µM; 330,000 compounds, 1.4% hits;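 active means inhibition of 40% or more at the single tested concentration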;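 further: wild-type TIM10 isogenic control strain grown at permissive 25 °C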
tim23-1 inh: growth inhibitors of tim23-1 mutant yeast, primary screen, luminescence, uHTS; S. cerevisiae tim23-1 growth, BacTiter-Glo luminescence, 24 h; inhibition, % at 20 µM; 330,000 compounds, 1.3% hits;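 active means growth inhibition of the mutant yeast at or above 50%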;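 further: temperature-sensitive mutant grown at 25 °C; plate controls were DMSO-treated mutant yeast for no effect and medium wells lacking yeast for full effect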
Calb FLC: C. albicans growth inhibition with fluconazole, primary screen, CaCi-2 strain, Alamar Blue fluorescence. C. albicans CaCi-2 (fluconazole-resistant clinical isolate) + fluconazole, 48 h. growth inhibition, % (concentration not given with the values). 300,000 compounds, 0.57% hits. AID 1979, 2009;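 active means growth inhibition above about 58% in most replicates, limit read from the data, passing the limit was not always enough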;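 further: all wells also contain fluconazole at 8 µg/ml as a sub-toxic cotreatment; 0% = median of DMSO wells and 100% = median of geldanamycin control wells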
tim10-1 inh: growth inhibitors of tim10-1 mutant yeast, primary screen, luminescence, uHTS. S. cerevisiae tim10-1 ts strain growth, BacTiter-Glo, 24 h. inhibition, % at 20 µM. 330,000 compounds, 2.2% hits;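 active means inhibition of at least 40%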;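 further: mutant grown at 25 °C; 0% = DMSO wells with yeast and 100% = wells holding no yeast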
SKKanGAS inh: S. pyogenes SKKanGAS growth inhibitors in kanamycin, primary screen, streptokinase expression inhibitor project, SKKanGAS strain, BacTiter-Glo luminescence; AID 1662, 2009; 300,000 compounds, 1.3% hits; 6 h; inhibition, % at 7.5 µM;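 active means mean replicate score, as percent of positive control median, at least 50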;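 further: strain carries kanamycin resistance gene driven by streptokinase promoter and grows in 40 µg/ml kanamycin; loss of luminescence reflects streptokinase promoter inhibition or plain growth inhibition; 0% = median of DMSO wells and 100% = positive control at its reference dose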
tim10 confirm: growth inhibitors of wild-type TIM10 yeast, confirmation, counter-screen for tim10-1 synthetic lethality project, single concentration, luminescence, S. cerevisiae | inhibition, % at 10 µM | shares compounds with TIM10 inh | 4,600 compounds, 63% hits | S. cerevisiae tim10 strain growth, BacTiter-Glo luminescence, 24 h;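 active means inhibition of yeast growth at or above a set limit in either of two replicates at 10 µM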;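 further: this counterscreen used the strain with wild-type TIM10; 0% = yeast with DMSO and 100% = medium wells lacking yeast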
tim23-1 conf: tim23-1 mutant yeast growth inhibitors, confirmation, luminescence, single concentration | S. cerevisiae tim23-1 growth, BacTiter-Glo luminescence, 24 h | 4,400 compounds, 83% hits | AID 463218, 2010 | inhibition, % at 20 µM | shares compounds with tim23-1 inh;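 active means inhibition above about 39% in either of two replicate wells at 20 µM, limit read from the data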;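 further: temperature-sensitive tim23-1 mutant grown at 25 °C; 0% = DMSO wells with yeast and 100% = medium wells without yeast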
* = called active by the depositor; . = no result given. This is a sample that favours compounds with a hit; in the whole collection about 4.7% have one here.

SMILES	PfHsp90 set2	TIM10 inh	tim23-1 inh	Calb FLC	tim10-1 inh	SKKanGAS inh	tim10 confirm	others
COc1cc(OC)c(N2CC(C(=O)Nc3cccc(C(=O)NC4CC4)c3)CC2=O)cc1Cl (stereo not drawn)	-7	82*	-4	.	-1	.	-4
O=C(Nc1ccc(F)cc1)c1ccc(C(=O)N2CCCC(O)C2)cc1 (stereo not drawn)	1	3	10	-6	-1	0	.
NS(=O)(=O)c1ccc(CNC(=O)c2sccc2-c2ccccc2)cc1	-37	2	12	7	5	4	.
CCN(CC)C(=O)c1cc([N+](=O)[O-])cc2c1-c1ccc([N+](=O)[O-])cc1C2=C(C#N)C#N	-3	40*	51*	12	37	8	22	tim23-1 conf=74*
N#CC1(c2nc3ccccc3[nH]2)CC1c1ccc2c(c1)OCO2 (stereo not drawn)	.	56*	56*	-8	33	-2	32*	tim23-1 conf=72*
CCOc1ccc(/C(C)=N/NC(=O)c2nnn(-c3nonc3N)c2-c2cccs2)cc1	9	-7	-17	10	-8	-3	.
O=C(Nc1ccc2nc3n(c(=O)c2c1)CCCCC3)c1ccccn1	4	46*	55*	3	35	-8	36*	tim23-1 conf=68*
O=C(CN1CCCCCC1)Nc1ccccc1C(=O)Nc1ccccc1	5	8	31	-9	23	-2	.
O=C(CSc1nc2cc(Cl)ccc2o1)NC1CC1	.	3	-7	.	-17	.	.
O=C(Nc1ccc2nc3n(c(=O)c2c1)CCCCC3)c1cc([N+](=O)[O-])ccc1F	3	48*	68*	-11	38	19	46*	tim23-1 conf=55*
O=C(Nc1ccc(-c2cn3ccccc3n2)cc1)c1cccs1	9	42*	62*	-17	-4	1	26	tim23-1 conf=71*
Cc1ccc(S(=O)(=O)CCC(=O)N(Cc2nnc(-c3ccc(Cl)cc3)o2)C2CC2)cc1	.	15	39	.	29	.	.
NNc1nc2c(Cl)c(Cl)ccc2s1	6	41*	68*	-2	22	4	28*	tim23-1 conf=52*
COc1ccc(S(=O)(=O)NC(C(=O)OCC(=O)Nc2ccc(N3CCOCC3)cc2)C(C)C)cc1 (stereo not drawn)	9	.	.	.	.	.	.
CC/C(=N/NC(=O)c1ccc2c(c1)OCO2)c1ccccc1O	28	22	45	31	-12	7	.
CCc1ccc(NC(=O)N2CCN(C(=O)C3CCCO3)CC2)cc1 (stereo not drawn)	-14	1	-5	-8	5	-4	.
C/C(=N\NC(=O)c1ccc(-n2cnnn2)cc1)c1ccc(C)cc1	.	5	-6	.	-9	.	.
Fc1ccc(C2CC(c3ccccc3)n3ncnc3N2)cc1 (stereo not drawn)	8	2	-2	1	13	-5	.
O=C1c2sc3nc4ccccc4n3c2C(=O)N1c1ccccc1Cl	13	60*	56*	-7	-101	13	59*	tim23-1 conf=-19
COc1cc(NC(=S)Nc2ccc3c(c2)OCCO3)cc(OC)c1OC	13	28	18	-6	7	-1	.
CC(=O)NC(c1cccs1)c1cc(F)c2cccnc2c1O (stereo not drawn)	-13	8	50	.	40	.	.
COc1ccc(Br)cc1C(C[N+](=O)[O-])c1c(N)n(C)c(=O)n(C)c1=O (stereo not drawn)	1	19	37	7	28	8	.
COCCN(C(=O)c1snc(C(N)=O)c1N)C(C(=O)NC1CCCCC1)c1ccc(F)cc1 (stereo not drawn)	11	10	3	4	13	-1	.
[N-]=[N+]=NC[C@H](Cc1ccccc1)N1CC[C@@H](O)CCC1=O	-14	-7	8	-1	-2	-3	.
